# Data: ChEMBL document CHEMBL3988442, “University of Dundee, Small-Polar-MMV Screening Library” (2021)
# Target: T1, Aspartate--tRNA(Asp/Asn) ligase (Mycobacterium tuberculosis (strain ATCC 25618 / H37Rv)) (UniProt P9WFW3); further: in the data most compounds retested in dose-response had high values
# T1 sequence (whole entry): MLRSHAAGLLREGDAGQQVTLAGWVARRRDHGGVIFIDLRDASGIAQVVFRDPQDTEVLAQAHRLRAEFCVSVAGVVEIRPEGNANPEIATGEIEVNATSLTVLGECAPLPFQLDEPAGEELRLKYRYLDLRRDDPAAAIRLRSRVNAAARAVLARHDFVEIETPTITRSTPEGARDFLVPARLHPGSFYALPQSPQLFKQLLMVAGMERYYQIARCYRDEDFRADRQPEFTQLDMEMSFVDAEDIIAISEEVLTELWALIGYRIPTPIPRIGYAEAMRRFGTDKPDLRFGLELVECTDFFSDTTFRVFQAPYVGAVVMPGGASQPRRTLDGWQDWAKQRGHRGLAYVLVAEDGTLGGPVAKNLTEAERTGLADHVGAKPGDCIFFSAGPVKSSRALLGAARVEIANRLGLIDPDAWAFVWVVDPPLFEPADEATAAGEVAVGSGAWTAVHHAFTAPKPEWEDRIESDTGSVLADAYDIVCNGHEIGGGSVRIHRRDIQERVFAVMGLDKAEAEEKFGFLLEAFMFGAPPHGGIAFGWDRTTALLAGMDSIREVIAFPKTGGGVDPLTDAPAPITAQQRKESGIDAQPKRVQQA
# Assay: Assay for Asp RNA synthetase-1 from Mycobacterium tuberculosis
# Assay type: functional
# Design: scale not given: direction of the effect not stated beside the values
# Settings: 30 µM
row,SMILES,Percent Effect
1,O=C(c1ccco1)N1CCC2(CCOC2)C1 (stereo not given),2.53%
2,O=C(NCCC(=O)N1CCCCCC1)c1c(O)cc(F)cc1F,-0.98%
3,CC(NC(=O)c1nc(=O)[nH][nH]1)c1ccc(OCC2CC2)c(F)c1 (stereo not given),-2.07%
4,Cc1ccc(-c2cc(C(=O)NC(C)C(=O)N3CCCCC3)on2)cc1 (stereo not given),2.34%
5,c1cnn(CC2CN(c3ncnc4ccsc34)CCO2)c1 (stereo not given),1.65%
6,Cc1ccc(O)c(CNC2CCc3nc(C(C)C)nn3C2)n1 (stereo not given),2.88%
7,CSc1nccn1-c1cccc(C(=O)NCc2nnc(C)n2C)c1,4.52%
8,CC(CNC(=O)N1CCSCC1)Cc1cccs1 (stereo not given),1.56%
9,CC(c1ccc(F)c(F)c1)N1CCN(Cc2nccn2C)CC1 (stereo not given),-2.85%
10,CCN1CCN(c2ncc(-c3cc(C)no3)c(-c3ccoc3C)n2)CC1,0.313%
11,COc1cccc(C(=O)NCC(O)c2cccs2)c1 (stereo not given),-4.63%
12,O=C(c1cccc(OC2CCCC2)c1)N1CCCC(n2cncn2)C1 (stereo not given),-0.0372%
13,O=C(NCc1cnc2n1CCN(c1ncc(F)cn1)CC2)C1CCC1,-2.16%
14,c1ccc(-c2nc(CN3CCCC3Cn3cncn3)cs2)cc1 (stereo not given),0.143%
15,Cc1noc(Cl)c1CCC(=O)N1CCC(CC(N)=O)CC1,0.618%
16,COc1ccccc1C(=O)NC(CC(=O)O)c1cccs1 (stereo not given),5.75%
17,OC(CNCCn1cccn1)c1ccc(F)c(F)c1 (stereo not given),-2.25%
18,CC(C)N(C)C(=O)CN1CCCC(c2ccc(C(=O)O)cc2)C1 (stereo not given),-0.982%
19,CCn1c(C2CCCN(Cc3nccn3CCOC)C2)nn(C)c1=O (stereo not given),4.25%
20,Cn1nc(CNC(=O)NCc2ccc(Cl)cc2)c2c1CCOC2,1.91%

# Target: Shiga toxin 2 (Escherichia coli O157:H7) (UniProt P09385+P09386)
# Assay: E. coli 0.157:H7 Shiga Toxin SOP - stx2 screening assay
# Assay type: functional
# Design: scale not given: direction of the effect not stated beside the values
# Settings: 30 µM
row,SMILES,Percent Effect
1,Cc1nn(C)c(C)c1CNCc1ccc(N2CCOCC2)nc1,-24.1%
2,CCOc1ccc(S(=O)(=O)NCc2cccnc2N(C)C)cc1,-16.7%
3,Cc1cc(C)cc(OCCC(=O)N2CCOCC2c2ncon2)c1 (stereo not given),33.2%
4,CCn1nc(CC(C)C)cc1C(=O)NCCCOC,11.5%
5,Cc1ccc(-c2nc(CNCCn3cccn3)cs2)o1,13%
6,COC(=O)CN1CC(c2nc(Cc3ccccc3)no2)C1,-14.5%
7,Cc1ncsc1C(=O)NCCSCCCO,-35.1%
8,COc1ccccc1C1(C(=O)NCCN2CCOCC2)CCOCC1,21.5%
9,CC(C)NC(=O)COc1nc(C(C)(C)C)no1,2.21%
10,CCS(=O)(=O)N1CCO[C@H]2[C@H](OCC3CCCC3)CC[C@@H]21,-8.34%
11,Cc1cccc(C(=O)N2C[C@@H]3CCN(c4cccnc4)C[C@@H]3C2)c1,-5.99%
12,CNC(=O)c1nc2c(s1)CCN(C(=O)Cc1ccc(OC)cc1)CC2,-7.44%
13,CN(C)C(=O)CSc1nnc(CCNC(=O)OC(C)(C)C)o1,-59.4%
14,CNC(=O)[C@@]12CCO[C@@H]1CCN(S(=O)(=O)c1cccnc1)C2,7.61%
15,CCOc1cc(/C=C/c2ncc(C(=O)O)s2)ccc1O,-21.4%
16,O=C(CCNC(=O)C1CCCC1)NCc1ccccc1Cn1cncn1,29.7%
17,O=C(NCc1ccccn1)[C@@H]1COC[C@H]2CN(C3CCOCC3)C[C@H]21,-6.42%
18,CN(Cc1ccsc1)C(=O)CN1CCOC(Cn2cccn2)C1 (stereo not given),-18.6%
19,O=C1NCCN(CC2CC2)C12CCN(Cc1ccco1)CC2,-8.3%
20,CCN(CCNC(=O)c1ccccc1OCCOC)C1CC1,-72%

row,SMILES,Percent Effect
1,O=C(c1ccco1)N1CCC2(CCOC2)C1 (stereo not given),-46.7%
2,O=C(NCCC(=O)N1CCCCCC1)c1c(O)cc(F)cc1F,-11.1%
3,CC(NC(=O)c1nc(=O)[nH][nH]1)c1ccc(OCC2CC2)c(F)c1 (stereo not given),5.49%
4,Cc1ccc(-c2cc(C(=O)NC(C)C(=O)N3CCCCC3)on2)cc1 (stereo not given),-5.52%
5,c1cnn(CC2CN(c3ncnc4ccsc34)CCO2)c1 (stereo not given),-10.2%
6,Cc1ccc(O)c(CNC2CCc3nc(C(C)C)nn3C2)n1 (stereo not given),1.45%
7,CSc1nccn1-c1cccc(C(=O)NCc2nnc(C)n2C)c1,19.7%
8,CC(CNC(=O)N1CCSCC1)Cc1cccs1 (stereo not given),6.01%
9,CC(c1ccc(F)c(F)c1)N1CCN(Cc2nccn2C)CC1 (stereo not given),-13.2%
10,CCN1CCN(c2ncc(-c3cc(C)no3)c(-c3ccoc3C)n2)CC1,-6.58%
11,COc1cccc(C(=O)NCC(O)c2cccs2)c1 (stereo not given),2.93%
12,O=C(c1cccc(OC2CCCC2)c1)N1CCCC(n2cncn2)C1 (stereo not given),16.8%
13,O=C(NCc1cnc2n1CCN(c1ncc(F)cn1)CC2)C1CCC1,3.59%
14,c1ccc(-c2nc(CN3CCCC3Cn3cncn3)cs2)cc1 (stereo not given),5.25%
15,Cc1noc(Cl)c1CCC(=O)N1CCC(CC(N)=O)CC1,17.9%
16,COc1ccccc1C(=O)NC(CC(=O)O)c1cccs1 (stereo not given),-32.6%
17,OC(CNCCn1cccn1)c1ccc(F)c(F)c1 (stereo not given),-25.7%
18,CC(C)N(C)C(=O)CN1CCCC(c2ccc(C(=O)O)cc2)C1 (stereo not given),5.69%
19,CCn1c(C2CCCN(Cc3nccn3CCOC)C2)nn(C)c1=O (stereo not given),5.34%
20,Cn1nc(CNC(=O)NCc2ccc(Cl)cc2)c2c1CCOC2,-9.65%
